Measured values as given in PubChem BioAssay AID651650 (Sanford-Burnham Center for Chemical Genomics, 2012).

These compounds were tested against Neuropilin-1 (Homo sapiens) (UniProt O14786) (assay: blockers of CendR peptide binding to NRP-1 – biochemical, FP and AlphaScreen panel, dose response (AID 651650)). Settings: NRP-1 b1b2 / RPARPAR peptide binding, FP or AlphaScreen; run 1, at 100 µM (top of the series).
Sequence of Neuropilin-1 (Homo sapiens) (O14786 whole entry, looked up): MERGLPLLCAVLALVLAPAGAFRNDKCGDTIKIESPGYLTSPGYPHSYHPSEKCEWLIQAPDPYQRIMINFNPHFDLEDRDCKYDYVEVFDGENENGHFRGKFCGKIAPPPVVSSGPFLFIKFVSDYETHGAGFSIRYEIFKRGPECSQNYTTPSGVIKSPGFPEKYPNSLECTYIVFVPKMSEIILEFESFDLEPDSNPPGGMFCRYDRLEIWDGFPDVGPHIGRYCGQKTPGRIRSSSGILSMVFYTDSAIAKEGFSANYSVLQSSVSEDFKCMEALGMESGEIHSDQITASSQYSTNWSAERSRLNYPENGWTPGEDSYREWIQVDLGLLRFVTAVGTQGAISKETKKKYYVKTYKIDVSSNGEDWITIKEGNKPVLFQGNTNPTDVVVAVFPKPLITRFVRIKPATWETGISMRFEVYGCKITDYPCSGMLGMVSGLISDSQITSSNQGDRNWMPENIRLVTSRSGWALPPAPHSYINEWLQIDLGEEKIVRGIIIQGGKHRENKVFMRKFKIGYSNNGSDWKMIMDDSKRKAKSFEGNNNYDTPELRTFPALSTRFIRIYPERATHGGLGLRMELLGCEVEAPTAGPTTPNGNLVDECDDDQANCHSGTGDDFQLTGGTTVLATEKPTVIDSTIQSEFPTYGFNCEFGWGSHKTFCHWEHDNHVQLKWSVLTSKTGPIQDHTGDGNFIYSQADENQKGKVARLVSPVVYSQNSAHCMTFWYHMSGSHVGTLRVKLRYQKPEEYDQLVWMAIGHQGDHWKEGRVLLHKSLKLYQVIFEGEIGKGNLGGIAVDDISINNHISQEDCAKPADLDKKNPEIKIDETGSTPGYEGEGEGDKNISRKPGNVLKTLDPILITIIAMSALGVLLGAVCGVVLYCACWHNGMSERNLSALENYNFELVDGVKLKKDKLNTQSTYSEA

| Structure (SMILES) | inhibition [%] |
| --- | --- |
| CC(=O)N1CCSc2ccc(S(=O)(=O)Nc3ccc(C)cc3)cc21 | 47.7 |
| Cc1ccc(NNS(=O)(=O)c2ccc(C)cc2)cc1 | 16.2 |
| O=C(NC1CC1)c1ccc(COc2ccc(F)cc2)o1 | 23.1 |
| Cc1ccc(C(=O)Nc2ccccc2-c2ccccc2)cc1S(=O)(=O)Nc1ccccc1 | 32.1 |
| N#Cc1ccc(COC(=O)c2cnc(Cl)c(Cl)c2)cc1 | 36.5 |
| CCOc1ccc(S(=O)(=O)NNC(=O)c2cc3ccccc3o2)cc1 | 1.91 |
| CCCCN(c1ccccc1)S(=O)(=O)c1ccc2c(c1)CCN2C(=O)CCC(=O)O | 8.36 |
| COc1cc(Cn2nnc3ccccc32)cc(Br)c1O | 37.3 |
| Cc1ccc2cc(CN(c3ccccc3C)S(=O)(=O)c3ccccc3)c(=O)[nH]c2c1 | 41.9 |
| CC(/C=C/c1ccccc1)=N\NC(=O)CCc1ccccc1 | 19.2 |
| C#CCOc1nc(C)cc(C)c1S(=O)(=O)c1ccccc1C | 25.9 |
| COc1ccc([C@H]2/C=C\CN(S(C)(=O)=O)[C@@H](C)C(=O)N2Cc2ccc(F)cc2)cc1 | 28.8 |
| Cc1ccc(C(=O)Nc2nnc([C@H]3C[C@H](O)[C@@H](CO)O3)s2)cc1 | 25.4 |
| Cc1ccccc1Nc1nc(N)nc(COC(=O)CC2CC3CCC2C3)n1 (stereo not drawn) | 3.37 |
| O=C(CSc1nc(O)c(Cc2ccccc2)c(=O)n1-c1ccccc1)N1CCOCC1 | -18.5 |
| Cc1ccc(C)c(-n2c(SCC(=O)NC(C(=O)O)C(C)C)nnc2-c2cccc(Cl)c2)c1 (stereo not drawn) | 46.2 |
| Clc1nc(-c2ccccn2)nc2scc(-c3ccccc3)c12 | 7.99 |
| Cc1occc1C(=O)N1N=C(C2CC2)CC1(O)C(F)(F)F (stereo not drawn) | 35.3 |
| O=C(O)c1cc(NCc2ccc(F)cc2)ccc1N1CCOCC1 | 46.8 |

| Structure (SMILES) | inhibition [%] |
| --- | --- |
| O=C1CCC/C=C\C[C@@H](CC(=O)N(CCO)Cc2ccccc2)C(=O)N2CCC[C@H]2CO1 | -2.11 |
| CC1CCC(NC(=O)C2CCC(CNS(=O)(=O)c3cccc4cccnc34)CC2)CC1 (stereo not drawn) | 19 |
| CCCCOC(=O)c1ccc(NS(=O)(=O)c2cc(-c3nnnn3CC)ccc2OC)cc1 | 44.5 |
| CC(C)(C)n1cnc2cc(NC(=O)c3ccccc3)ccc21 | 95.9 |
| O=C(Cn1ccc(NC(=O)OCc2ccccc2)nc1=O)NCCCn1ccnc1 | 48.6 |
| O=C(Cc1ccccc1Cl)N1CCOCC1 | 25.2 |
| O=C(CN1C2=NCCN2c2ccccc21)c1ccco1 | 0.0631 |
| CCn1ncc(Br)c1C(=O)N(C)C12CC3CC(CC(C3)C1)C2 | 41.8 |
| Cc1ccc(-n2c(-c3ccco3)nc3c(cnn3-c3ccc(C)cc3)c2=O)cc1 | 50.3 |
| CC(C)c1ccc(S(=O)(=O)N2CCN(C(=O)CN3C(=O)c4ccccc4C3=O)CC2)cc1 | 64.7 |
| CC(C)C1=C2CCCCC2NC(=O)N1 (stereo not drawn) | 32.2 |
| CC(C)(C)c1nc(SCC(=O)NCc2ccco2)c2ccccc2n1 | 44.2 |
| NC(=O)c1c(NC(=O)C(=O)N2CCOCC2)sc2c1CCCC2 | 16.2 |
| CCCCOc1ccc(C(=O)N/C(=C/C=C/c2ccccc2)C(=O)NCCCO)cc1 | 10.5 |
| CCCS(=O)(=O)N1CCC(Cc2ccc(OC)cc2)(C(=O)OCC)CC1 | -57.8 |
| O=C(c1ncn(Cc2ccccc2)c1C(=O)N1CCc2ccccc2C1)N1CCc2ccccc2C1 | 23 |
| NC(=O)C1CCCN(C(=O)c2ccc3nc(Cc4cccc(Cl)c4)oc3c2)C1 (stereo not drawn) | 101 |
| Cc1cn([C@H]2C[C@H](O)[C@@H](CCC(=O)NCCc3ccc4ccccc4c3)O2)c(=O)[nH]c1=O | 22.6 |
| O=C(NCCN1CCN(C(=O)c2cccc(OC(F)F)c2)CC1)c1cccc(OC(F)F)c1 | 0.403 |
